Consider 97 compounds from PubChem BioAssay AID588689 (Southern Research Specialized Biocontainment Screening …, 2011).

The inhibition is the relative decrease from the control value, in per cent.

The target in this assay is Genome polyprotein (Dengue virus type 2 (strain 16681-PDK53)) (UniProt P29991). Briefly: flavivirus cap methylation enzyme inhibition – biochemical, confirmation dose response, primary screen (AID 588689). The note with it: Dengue-2 NS5 methyltransferase capping enzyme assay, at 25 µM, stronger effect = higher value.
Where [1] appears, read: measured here: pilot screen replicate inhibition.

Several values for one entry are separate records, joined by “and”; a condition that tells them apart may be missing. Equal values may be shown once. About 1,000 (0.29%) of roughly 340,000 compounds were called active. Rule as the data show it: inconclusive = inhibition above about 29% without an active follow-up result; inactive = below that. The list is a sample of the results. Entries with a potency or affinity are not part of this list.

Turning to `O=C(O)COc1ccc2nsnc2c1Cl`, the inhibition was -9.55% (inactive). Regarding `C=C(CC)C(=O)c1ccc(OCC(=O)O)c(Cl)c1Cl`, the inhibition is -3.73% (inactive). Same read-out and setting: next, `CCOCCCNCC(O)c1ccccc1` (stereo not drawn): 0% (inactive); `CC1(C)CC(=NO)CC(C)(C)N1`: 0% (inactive); `COc1cc(C(=O)Nc2ccc(S(=O)(=O)Nc3ncccn3)cc2)c([N+](=O)[O-])cc1OC`: 0.74% (inactive).

Consider `Cc1cc(NS(=O)(=O)c2ccccc2)c([N+](=O)[O-])cc1C`, for which the inhibition is 4.34% (inactive). On to `COc1ccc(S(=O)(=O)/N=C2/NC(=O)/C(=C\c3cc(OC)c(OC)cc3[N+](=O)[O-])S2)cc1`, for which the inhibition is 2.45% (inactive). On the same count and under the same terms, the figure for `COc1ccc([N+](=O)[O-])cc1NS(=O)(=O)c1ccccc1` is 5.1% (inactive).

Turning to `Cc1ccc(/C=N/NC(=O)C(C)Oc2cccc3ccccc23)o1` (stereo not drawn), the inhibition was -3.22% (inactive).

As for `CCC1(C)NC(=O)N(CC(=O)N2CCC(Cc3ccccc3)CC2)C1=O` (stereo not drawn), the inhibition is -9.76% (inactive). For `CC(Cc1ccccc1)=NNc1ccc([N+](=O)[O-])cc1[N+](=O)[O-]`, the inhibition was 10.5% (inactive). As to `C/C(CC(C)C)=N/Nc1ccc([N+](=O)[O-])cc1[N+](=O)[O-]`, the inhibition was -3.83% (inactive). For `CC(=O)NC(C)c1nc2ccccc2n1C(C)C` (stereo not drawn), the inhibition is -3.46% (inactive). The same measure, in the same setting: next, `COc1ccc(/C=C/C=C2\NC(=S)NC2=O)cc1`: -2.15% (inactive). On to `CC(/C=C1\NC(=S)NC1=O)=C\c1ccccc1`, for which the inhibition is -7.18% (inactive). For the compound `CCC(C)(C(=O)NC1CCCC1)N(C(=O)CNC(=O)c1ccccc1)c1c(C)n(C)n(-c2ccccc2)c1=O` (stereo not drawn), the inhibition was 0% (inactive). `COc1ccc(CNC(=O)c2cc3ccccc3oc2=O)cc1`: the inhibition is -1.96% (inactive).

As to `COc1ccc(CN(C)CC(=O)Nc2c(C)cccc2C)c(OC)c1`, the inhibition was 1.51% (inactive). With `CCOc1cc(S(=O)(=O)Nc2cc(C)cc(C)c2)ccc1Cl`, the inhibition is 0% (inactive). With `COc1ccc(NS(=O)(=O)c2ccc(Cl)c(N)c2)cc1Br`, the inhibition is -3.69% (inactive).

In the case of `COc1ccccc1CCC(=O)N(C)CC(=O)Nc1ccc(F)cc1`, the inhibition was 1.3% (inactive). Still for that read-out and setting: next, `O=C(NNc1cccc(Cl)c1)c1cccnc1Cl`: -5.34% (inactive); `COc1ccc(/C=C(/C#N)C(=O)Nc2ccccc2C)cc1C(=O)O`: 0% (inactive); `COc1cc(/C=C(\C#N)C(=O)Nc2cccc3ncccc23)cc(OC)c1OC`: -57.5% (inactive). Same read-out and setting: next, `O=C(CN1CCN(C(c2ccccc2)c2ccccc2)CC1)NC(=O)NCc1ccco1`: -1.64% (inactive); `Oc1ccc(/C=N/N(c2ccccc2)c2ccccc2)c(O)c1O`: 9.52% (inactive); `O=C(/C(=N/N=C/c1ccc(O)c(O)c1)c1ccccc1)c1ccccc1`: 7.23% (inactive). On to `COc1cc(/C=N/N=C(/C(=O)c2ccccc2)c2ccccc2)cc(OC)c1O`, for which the inhibition is 0% (inactive). Consider `CCN(CC)c1ccc(/C=N/N=C(c2ccccc2)c2ccccc2)c(O)c1`, for which the inhibition was -35.6% (inactive). As for `CC(C)c1ccc(Nc2nc(N3CCOCC3)nc(N3CCOCC3)n2)cc1`, the inhibition is -4.95% (inactive). On the same count and under the same terms, next, `COC(=O)C(C(=O)OC)N1C(=O)CCC1=O`: -3.21% (inactive). With `CC(=O)c1ccc(NC(=O)CCc2nnc3ccc(N4CCCC4)nn23)cc1`, the inhibition is 1.97% (inactive). Still for that read-out and setting: the figure for `CN(C)C1=NC[C@H](Cc2ccccc2)N1CC1CCC(C(C)(C)C)CC1` (stereo partly drawn) is 0.79% (inactive); for `Cc1ccc([C@@H]2CC=C(C(=O)O)[C@H](c3ccc(Cl)cc3)N2S(=O)(=O)c2ccc(C)cc2)cc1` it is 19.5% (inactive).

Regarding `Cc1ccc(S(=O)(=O)N2[C@@H](c3ccc(Cl)cc3)C(C(=O)O)=CC[C@H]2c2ccc(Cl)cc2)cc1`, the inhibition is 13.5% (inactive). Regarding `Cc1ccc([C@@H]2CC=C(C(=O)O)[C@H](c3ccccc3)N2S(=O)(=O)c2ccc(C)cc2)cc1`, the inhibition was -3.2% (inactive). For the compound `Cc1ccc(S(=O)(=O)N2[C@@H](c3ccc(C(C)(C)C)cc3)C(C(=O)O)=CC[C@H]2c2ccc(C(C)C)cc2)cc1`, the inhibition was -2.65% (inactive). The inhibition under setting [1] is 0.6%.

Consider `Cc1ccc(S(=O)(=O)NCCC(=O)OCC(=O)N(Cc2ccccc2)C(C)(C)C)cc1`, for which the inhibition is 7.2% (inactive).

Take `CC1(C)CC2CC(C)(CN2C(=O)COC(=O)c2cccc([N+](=O)[O-])c2)C1` (stereo not drawn): the inhibition was 6.17% (inactive). Take `CC(C(=O)Nc1ccccc1F)N1C(=O)c2ccccc2C1=O` (stereo not drawn): the inhibition is 4.32% (inactive). Regarding `CC(C(=O)Nc1ccc2c(c1)OCO2)N(C)CC(=O)Nc1ccc(Cl)cc1` (stereo not drawn), the inhibition is 2.29% (inactive). On to `Cc1ccc2c(C(=O)CN3CCCCC3CCO)c(C)[nH]c2c1` (stereo not drawn), for which the inhibition is -12.1% (inactive). For the compound `Cc1ccc(N2CN(Cc3ccco3)CNC2=S)cc1`, the inhibition is -4.68% (inactive). On the same count and under the same terms, the figure for `CC(OC(=O)C1CC1C)C(=O)Nc1ncc(Cl)cc1Cl` (stereo not drawn) is -5.81% (inactive); for `O=S(=O)(Nc1nc2ccccc2nc1NCc1ccco1)c1ccc(F)cc1` it is 21.1% (inactive); for `O=S(=O)(Nc1nc2ccccc2nc1NCc1ccco1)c1ccccc1` it is 26.3% (inactive). Take `CCCNC(=O)NC(=O)c1cnccc1C(F)(F)F`: the inhibition was 3.85% (inactive). As for `CCN(CC)c1ccc(/C=C2/C(=O)ON=C2C)cc1`, the inhibition is -145% (inactive). `CC1=NOC(=O)/C1=C/c1ccc(O)c(Br)c1`: the inhibition is -9.14% (inactive). On to `CC1=NOC(=O)/C1=C/c1ccc(O)c(Cl)c1`, for which the inhibition was 6.53% (inactive). Turning to `CC1=NOC(=O)/C1=C/c1ccc(O)cc1`, the inhibition was 33.3% (inactive). As to `CCc1nc(SCC(=O)NCCc2ccccc2)n[nH]1`, the inhibition is 0% (inactive).

As to `CCCC(c1nnnn1C(C)(C)CC)N1CCN(C(=O)c2ccco2)CC1` (stereo not drawn), the inhibition was 3.16% (inactive). Still for that read-out and setting: the figure for `O=C(c1cccc(S(=O)(=O)Nc2ccc(Br)cc2)c1)N1CCCC1` is -8.06% (inactive); for `COc1ccc(S(N)(=O)=O)cc1C(=O)NNC(=O)c1cccc(S(=O)(=O)N2CCOCC2)c1` it is 3.75% (inactive). The same measure, in the same setting: the figure for `Cc1ccc(C)c(S(=O)(=O)N2CCCC2CNC(=O)C(=O)NCc2ccco2)c1` (stereo not drawn) is 0% (inactive); for `O=C(CN1CCC(c2nc3ccccc3s2)CC1)N1CCCCC1` it is -11.7% (inactive).

Consider `O=C1c2ccccc2C(=O)N1N(c1ccccc1)c1ccccc1`, for which the inhibition is 0% (inactive). Consider `O=C1C=CC(=O)N1c1ccccc1N1C(=O)C=CC1=O`, for which the inhibition is 5.05% (inactive). On to `NC(=O)c1ccc(NCCCN2CCOCC2)c([N+](=O)[O-])c1`, for which the inhibition was -4.51% (inactive). The same measure, in the same setting: next, `CC(=O)N1CCN(c2nc(N)c(C#N)c(CC#N)c2C#N)CC1`: -8.51% (inactive); `COc1ccc(S(=O)(=O)N2CCOCC2)cc1NC(=O)COC(=O)C1CC1C` (stereo not drawn): -7.51% (inactive); `CCCCc1nc2ccc(S(=O)(=O)O)cc2[nH]1`: -2.87% (inactive). Take `CC1=NN(c2ccccc2)C(=O)C1N=Nc1ccc(S(N)(=O)=O)cc1` (stereo not drawn): the inhibition is -3.93% (inactive). For `CCN(CC)CCNC(=O)Cn1c(=O)c2cccn2c2ccc(F)cc21`, the inhibition is -0.65% (inactive). The same measure, in the same setting: the figure for `O=C(CNC(=O)c1ccc(Br)o1)NNC(=O)COc1ccccc1Cl` is 1.1% (inactive); for `COc1ccc2c(c1)-c1nc(/N=C/c3ccc(O)c(OC)c3)sc1CC2` it is 27.5% (inactive). Same read-out and setting: next, `COc1ccc2c(c1)-c1nc(/N=C/c3ccccc3O)sc1CC2`: 29.6% (inactive); `Oc1c(CN2CCOCC2)ccc(CN2CCOCC2)c1O`: 25.3% (inactive); `Oc1c(CN2CCOCC2)cc(CN2CCOCC2)c(O)c1CN1CCOCC1`: 20.2% (inactive). Regarding `C=CC(n1cncn1)C(O)(c1ccccc1)c1ccccc1` (stereo not drawn), the inhibition is -1.2% (inactive). Consider `COC(=O)c1ccccc1NC1=C/C(=N\S(=O)(=O)c2cccs2)c2ccccc2C1=O`, for which the inhibition is 7.26% (inactive) and 0.39% (inactive).

Take `O=C1C(Nc2ccccc2)=C/C(=N/S(=O)(=O)c2cccs2)c2ccccc21`: the inhibition is 0% (inactive). Take `Cc1ccc(S(=O)(=O)/N=C2\C=C(Nc3cccc(C(=O)O)c3)C(=O)c3ccccc32)c(C)c1`: the inhibition is 13.2% (inactive). With `O=C1C(Nc2ccc(O)cc2)=C/C(=N/S(=O)(=O)c2cccs2)c2ccccc21`, the inhibition is 22.4% (inactive).

Regarding `Cc1ccc(NC2=C/C(=N/S(=O)(=O)c3cccs3)c3ccccc3C2=O)cc1C`, the inhibition is 1.44% (inactive).

Take `Cc1ccc(S(=O)(=O)/N=C2\C=C(Nc3cccc(C(=O)O)c3)C(=O)c3ccccc32)cc1`: the inhibition was 9.52% (inactive). As to `CCc1ccc(S(=O)(=O)/N=C2\C=C(Nc3ccc(C(=O)O)cc3)C(=O)c3ccccc32)cc1`, the inhibition is 26.1% (inactive).

Consider `CCc1ccc(S(=O)(=O)/N=C2\C=C(Nc3cccc(C(=O)O)c3)C(=O)c3ccccc32)cc1`, for which the inhibition is 5.86% (inactive).

As for `CCOC(=O)C1(CC2CCCCO2)CCN(Cc2c(C)cc(C)cc2-n2cccn2)CC1` (stereo not drawn), the inhibition was -10.8% (inactive). On to `COc1ccc(S(=O)(=O)N2CCCCC2)cc1NC(=O)COC(=O)c1ccco1`, for which the inhibition is -2.61% (inactive). With `O=C(Nc1ccc(F)cc1)OCCOc1ccc([N+](=O)[O-])cc1`, the inhibition is -1.94% (inactive). On the same count and under the same terms, next, `CC(C)(C)OC(=O)COc1cc(F)ccc1[N+](=O)[O-]`: -8.99% (inactive); `Cc1cc(NC(=O)C2C3C(=O)N(CCC(C)C)C(C(=O)NCc4ccccc4)C34C=CC2(C)O4)no1` (stereo not drawn): -10.5% (inactive). As for `Cc1ccc(C(C)C)c(OCC(=O)NCC(c2cccs2)N2CCOCC2)c1` (stereo not drawn), the inhibition is 0.74% (inactive). In the case of `Cc1ccc(-n2c(-c3ccc(Cl)cc3Cl)n[nH]c2=S)cc1`, the inhibition was -16.5% (inactive). For the same compound, under setting [1], the inhibition is -6.44%. Turning to `COc1ccc(NS(=O)(=O)c2csc(C(=O)N3CCCC3)c2)c(OC)c1`, the inhibition was -6.24% (inactive). Regarding `O=C(COC(=O)Cc1n[nH]c(=O)c2ccccc12)NNC(=O)c1ccc(Br)cc1`, the inhibition is -4.04% (inactive). Consider `CCC(=O)Nn1c(C)nnc1C`, for which the inhibition is -2.7% (inactive). Take `Cc1ccc(S(=O)(=O)N2[C@@H](c3ccc(Cl)cc3)C(C(=O)O)=C[C@H]2CC2CCCC2)cc1`: the inhibition was 19.2% (inactive). In addition, the inhibition under setting [1] was 4.89%.

As for `Cc1ccc(S(=O)(=O)N2[C@@H](c3ccc(C(C)(C)C)cc3)C(C(=O)O)=CC[C@H]2c2ccc(Cl)c(Cl)c2)cc1`, the inhibition was 9.77% (inactive). For `Cc1ccc(S(=O)(=O)N2[C@@H](c3ccccc3)C(C(=O)O)=CC[C@H]2c2ccc(Cl)c(Cl)c2)cc1`, the inhibition is 10.4% (inactive). As to `Cc1ccc(S(=O)(=O)N2[C@@H](c3ccc(Br)cc3)C(C(=O)O)=CC[C@H]2c2cccc(Cl)c2)cc1`, the inhibition was -1.32% (inactive). In addition, the inhibition under setting [1] was 1.82%. As to `CCc1ccc([C@@H]2CC=C(C(=O)O)[C@H](c3ccc(Br)cc3)N2S(=O)(=O)c2ccc(C)cc2)cc1`, the inhibition is 25.8% (inactive). Further, the inhibition under setting [1] amounted to 10.7%. Turning to `Cc1ccc([C@H]2C(C(=O)O)=CC[C@@H](c3ccc(C)cc3)N2S(=O)(=O)c2ccc(C)cc2)cc1`, the inhibition was 5.29% (inactive). Further, the inhibition under setting [1] was -0.615%.

Consider `Cc1ccc([C@H]2C(C(=O)O)=C[C@@H](CC3CCCC3)N2S(=O)(=O)c2ccc(C)cc2)cc1`, for which the inhibition is 20.2% (inactive).

Take `Cc1ccc(S(=O)(=O)N2[C@@H](c3ccc(Cl)cc3)C(C(=O)O)=CC[C@H]2c2ccc(Cl)c(Cl)c2)cc1`: the inhibition is 27.3% (inactive).
